# Activity calls are given as the source filed them.
# Tests used:
# [1] = E. coli DRC41 culture turbidity changes, primary screen, E. coli filamentation inducer project, strain DRC41, OD650, 48 h (AID 1152);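 also: E. coli MC1000 strain DRC41 lacking acrAB efflux pump and sulA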; details: E. coli DRC41 (acrAB sulA), higher = more signal, called active from +8 up or from −8 down
# [2] = small-molecule binders of probe aLefty1, primary screen, biochemical, small-molecule microarray, 635/667 nm fluorescence (AID 1153); details: higher = more signal;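 also: score merges spot fluorescence with signal-to-noise ratio from the scanned slide images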
# [3] = PSAC antagonists in infected red cells, primary screen, cell-based, P. falciparum Indochina, OD700, 1 h (AID 1154); details: P. falciparum Indochina infected RBC osmotic lysis, higher = more signal, called active from +8 up or from −8 down
# [4] = PSAC antagonists in infected red cells, primary screen, cell-based, P. falciparum Indochina, OD700, 2 h (AID 1155);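 also: lysis reports solute entry through the parasite surface anion channel PSAC; channel blockers reduce lysis of infected cells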; details: P. falciparum Indochina infected erythrocytes, osmotic lysis OD700; higher = more signal, called active from +8 up or from −8 down
# [5] = osmotic lysis modulators in infected erythrocytes, primary screen, PSAC antagonist project, cell-based, P. falciparum Indochina, OD700, 3 h (AID 1156); details: higher = more signal, called active from +8 up or from −8 down
# [6] = PSAC antagonists in infected red cells, primary screen, cell-based, P. falciparum Indochina, OD700, 18 h (AID 1157); details: P. falciparum Indochina infected erythrocytes, osmotic lysis OD700, 18 h; higher = more signal, called active from +8 up or from −8 down
# [7] = modulators of S6 phosphorylation in cells, primary screen, cell-based, A549, cytoblot, luminescence, serum-stimulated (AID 1158); details: A549 phospho-S6 cytoblot, 5 h, higher = more signal;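 also: serum-stimulated A549 lung adenocarcinoma cells; signal is phosphorylated S6 detected by cytoblot immunostaining with HRP secondary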
# [8] = molecular target: NADPH oxidase 2 (Homo sapiens) (UniProt P04839); assay: NOX2-dependent H2O2 signal modulators, primary screen, NOX inhibitor project, cell-based, HEK293-NOX2, PMA-stimulated, Amplex Red fluorescence (AID 1159); details: 45 min, higher = more signal, called active from +8 up or from −8 down; also: test concentration not given here
# Chain of NADPH oxidase 2 (Homo sapiens) (P04839 whole entry, looked up): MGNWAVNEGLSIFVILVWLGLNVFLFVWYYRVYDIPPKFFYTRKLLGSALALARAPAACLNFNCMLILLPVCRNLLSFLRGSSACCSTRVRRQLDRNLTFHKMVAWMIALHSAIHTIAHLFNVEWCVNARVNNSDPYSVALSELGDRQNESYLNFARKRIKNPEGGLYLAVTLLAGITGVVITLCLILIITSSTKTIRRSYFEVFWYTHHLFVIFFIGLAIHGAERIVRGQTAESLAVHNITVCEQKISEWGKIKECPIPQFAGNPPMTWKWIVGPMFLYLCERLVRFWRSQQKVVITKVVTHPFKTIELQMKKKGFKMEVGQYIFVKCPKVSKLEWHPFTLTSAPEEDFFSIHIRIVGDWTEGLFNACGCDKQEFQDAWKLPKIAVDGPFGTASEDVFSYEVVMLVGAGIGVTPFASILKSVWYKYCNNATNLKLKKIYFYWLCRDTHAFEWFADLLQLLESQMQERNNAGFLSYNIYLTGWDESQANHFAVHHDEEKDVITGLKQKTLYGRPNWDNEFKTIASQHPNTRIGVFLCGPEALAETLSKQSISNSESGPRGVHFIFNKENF
# [9] = molecular target: NADPH oxidase 4 (Homo sapiens) (UniProt Q9NPH5); assay: NOX4-dependent H2O2 signal modulators, primary screen, NOX inhibitor project, cell-based, HEK293-NOX4, tetracycline-induced, Amplex Red fluorescence (AID 1160); details: 45 min, higher = more signal, called active from +8 up or from −8 down
# Chain of NADPH oxidase 4 (Homo sapiens) (Q9NPH5 whole entry, looked up): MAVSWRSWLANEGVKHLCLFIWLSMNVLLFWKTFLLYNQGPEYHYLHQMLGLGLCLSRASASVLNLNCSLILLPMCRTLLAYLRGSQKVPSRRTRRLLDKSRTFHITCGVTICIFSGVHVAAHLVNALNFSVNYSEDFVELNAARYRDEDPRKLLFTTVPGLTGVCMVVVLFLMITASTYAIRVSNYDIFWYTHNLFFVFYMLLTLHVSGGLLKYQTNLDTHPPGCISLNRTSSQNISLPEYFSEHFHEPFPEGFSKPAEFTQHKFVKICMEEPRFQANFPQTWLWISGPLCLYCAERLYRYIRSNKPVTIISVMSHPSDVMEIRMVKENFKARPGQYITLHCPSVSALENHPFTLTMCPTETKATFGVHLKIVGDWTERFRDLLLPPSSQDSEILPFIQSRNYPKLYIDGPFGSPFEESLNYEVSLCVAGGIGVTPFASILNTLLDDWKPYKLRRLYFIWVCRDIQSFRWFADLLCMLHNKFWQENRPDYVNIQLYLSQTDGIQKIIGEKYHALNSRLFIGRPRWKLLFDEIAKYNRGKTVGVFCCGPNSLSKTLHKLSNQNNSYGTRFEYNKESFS
# [10] = molecular target: NADPH oxidase 5 (Homo sapiens) (UniProt Q96PH1); assay: NOX5-dependent H2O2 signal modulators, primary screen, NOX inhibitor project, cell-based, HEK293-NOX5, Amplex Red fluorescence (AID 1161); details: HEK293-NOX5, ionomycin, 45 min, higher = more signal
# Chain of NADPH oxidase 5 (Homo sapiens) (Q96PH1 whole entry, looked up): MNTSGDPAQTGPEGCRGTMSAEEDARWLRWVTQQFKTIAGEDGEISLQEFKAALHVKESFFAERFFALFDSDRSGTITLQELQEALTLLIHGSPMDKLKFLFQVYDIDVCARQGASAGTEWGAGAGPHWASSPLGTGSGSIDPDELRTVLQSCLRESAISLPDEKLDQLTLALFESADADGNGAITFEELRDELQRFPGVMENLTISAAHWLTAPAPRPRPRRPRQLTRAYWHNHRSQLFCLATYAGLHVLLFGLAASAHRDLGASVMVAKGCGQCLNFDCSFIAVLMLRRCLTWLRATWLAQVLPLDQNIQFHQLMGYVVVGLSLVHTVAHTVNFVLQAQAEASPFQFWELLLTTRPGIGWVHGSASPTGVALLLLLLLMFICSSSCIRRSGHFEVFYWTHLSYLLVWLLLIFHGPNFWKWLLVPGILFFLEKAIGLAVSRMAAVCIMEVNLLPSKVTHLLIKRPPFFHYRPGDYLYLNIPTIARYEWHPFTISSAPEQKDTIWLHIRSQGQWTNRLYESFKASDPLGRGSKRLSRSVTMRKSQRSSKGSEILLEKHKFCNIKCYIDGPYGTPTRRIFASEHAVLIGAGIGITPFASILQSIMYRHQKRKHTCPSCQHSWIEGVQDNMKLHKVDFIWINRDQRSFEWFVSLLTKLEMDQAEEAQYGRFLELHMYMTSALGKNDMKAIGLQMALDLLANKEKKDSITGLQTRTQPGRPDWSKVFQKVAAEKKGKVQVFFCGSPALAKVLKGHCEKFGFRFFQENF
SMILES,z-score [1],composite z-score [2],z-score [3],z-score [4],z-score [5],z-score [6],z-score [7],z-score [8],z-score [9],z-score [10]
COc1ccc([Si](C)(C)[C@@H]2[C@@H](CCO)O[C@]3(C(=O)N(Cc4ccccc4)c4ccccc43)[C@H]2C)cc1,1.25 (inactive),-0.0143,1.13 (inactive),0.81 (inactive),0.117 (inactive),0.353 (inactive),0.779,1.57 (inactive),-0.523 (inactive),1.84
[N-]=[N+]=NCc1ccccc1C[C@]1(C(N)=O)N=C(c2ccc(OCCCO)cc2)O[C@H]1c1ccccc1CN=[N+]=[N-],0.0277 (inactive),0.71,29.3 (active),19.8 (active),1.82 (inactive),2.86 (inactive),2.41,-1.06 (inactive),0.885 (inactive),-0.692
COCCOC(=O)N1C(=O)[C@@]2(c3cc(C#CCCO)ccc31)[C@H](c1ccc(O)cc1)N1[C@H](c3ccccc3)[C@H](c3ccccc3)OC(=O)[C@H]1[C@@H]2C(=O)Nc1nc2ccccc2s1,1.45 (inactive),0.345,2.22 (inactive),1.59 (inactive),0.577 (inactive),1.73 (inactive),0.897,0.928 (inactive),-0.161 (inactive),1.21
C=C(COC)/C(=C/C[C@H](OC(C)=O)c1ccc(OCCO)cc1)c1cnc2ccccc2c1,1.25 (inactive),0.199,13.5 (active),-0.0743 (inactive),1.05 (inactive),-0.947 (inactive),-0.117,1.32 (inactive),0.767 (inactive),-0.593
CN(C)CCCC[C@@H]1NC(=O)[C@@H]2C[C@H](C(=O)O)[C@H](c3ccc(O)cc3)N2C1=O,2.66 (inactive),0.616,0.847 (inactive),-1.57 (inactive),-3.19 (inactive),-1.98 (inactive),1.03,-2.71 (inactive),-3.88 (inactive),-2.48
CC(=O)NCCCC[C@@H]1NC(=O)[C@H]2C[C@@H](C(=O)NCCCCCCN(C)C)[C@@H](c3ccc(O)cc3)N2C1=O,-0.233 (inactive),0.538,1.32 (inactive),0.461 (inactive),1.92 (inactive),0.0071 (inactive),0.144,-0.768 (inactive),-1.51 (inactive),-0.479
CC[C@@H]1C=C(C(=O)O)[C@H](c2ccccc2)N1S(=O)(=O)c1ccc([N+](=O)[O-])cc1,-3.21 (inactive),-0.405,1.3 (inactive),1.01 (inactive),0.751 (inactive),1.15 (inactive),-0.37,0.325 (inactive),-0.0428 (inactive),-0.526
COc1cc(CO)cc(I)c1O[C@H]1C=C(C(=O)NCCO)C[C@@H](N(CC2CCCCC2)C(=O)c2cc3ccccc3oc2=O)[C@@H]1O,2.01 (inactive),-0.0969,2.5 (inactive),0.718 (inactive),1.18 (inactive),0.207 (inactive),-0.0608,-0.289 (inactive),1.3 (inactive),0.647
C=C(CCCC)C(=O)CC[C@@H](OC(C)=O)c1ccccc1OCCO,0.377 (inactive),-0.145,4.13 (inactive),0.663 (inactive),-0.566 (inactive),0.7 (inactive),-0.0442,0.356 (inactive),-0.852 (inactive),-1.68
CO[C@@H]1COC(=O)[C@H](C)NC(=O)CC=C[C@@H](C)[C@H](NS(=O)(=O)c2ccc(C)cc2)COC(=O)CC=C[C@@H]1C,0.117 (inactive),-0.15,-0.697 (inactive),-0.207 (inactive),0.0724 (inactive),-0.0387 (inactive),0.225,0.564 (inactive),0.661 (inactive),0.661
CCOC(=O)[C@H]1C/C=C/C[C@H](C(=O)OCC)C(=O)O[C@H]2[C@@H](OC)O[C@H](CO)[C@@H](OC(=O)Nc3ccc(Br)cc3)[C@@H]2OC1=O,2.32 (inactive),0.0606,5.41 (inactive),1.8 (inactive),-3.28 (inactive),0.412 (inactive),1.5,-0.611 (inactive),-0.759 (inactive),1.63
C[C@@H]1CC[C@H]2C(=O)N3CCC[C@H]3C(=O)N2[C@H]1c1ccc(Br)cc1,1.29 (inactive),-0.218,0.338 (inactive),-0.0391 (inactive),0.363 (inactive),0.444 (inactive),0.349,0.607 (inactive),0.296 (inactive),0.764
C=C(C(=O)CC[C@H](OC(=O)c1ccccc1-c1ccccc1C(=O)O)c1ccc(CO)o1)C(C)C,-0.748 (inactive),0.0026,2.22 (inactive),0.36 (inactive),1.19 (inactive),0.233 (inactive),0.124,-0.162 (inactive),-0.621 (inactive),-0.867
O=C1O[C@@H](c2ccccc2)[C@@H](c2ccccc2)N2[C@@H](c3ccc(OCCO)cc3)[C@]3(C(=O)Nc4ccc(C#CCCO)cc43)[C@@H](C(=O)N3CCN(c4ncccn4)CC3)[C@H]12,0.533 (inactive),0.242,3.54 (inactive),1.71 (inactive),-1.56 (inactive),0.664 (inactive),-0.436,2 (inactive),0.677 (inactive),0.589
CO[C@H]1COC(=O)[C@@H](C)NC(=O)CC=C[C@@H](C)[C@H](OC)COC(=O)CC=C[C@@H]1C,0.394 (inactive),0.0455,1.08 (inactive),-0.211 (inactive),0.237 (inactive),-1.58 (inactive),0.722,0.714 (inactive),0.981 (inactive),0.539
Cc1ccc(S(=O)(=O)c2cc3oc2CC[C@@H](CO)NC(=O)N(C)Cc2cn(nn2)C[C@H](Cc2ccccc2)NC3=O)cc1,3.05 (inactive),-0.234,28.3 (active),13.3 (active),0.208 (inactive),2.03 (inactive),0.533,0.644 (inactive),0.743 (inactive),0.648
O=C(O)[C@@H]1Cc2c([nH]c3ccccc23)[C@@H](c2ccccc2)N1,0.327 (inactive),-0.202,0.864 (inactive),0.71 (inactive),1.46 (inactive),0.152 (inactive),-0.344,1.04 (inactive),-0.429 (inactive),-0.614
CCN1C(C)=C(C(=O)OC)[C@@H](c2ccccc2)N2C(=O)[C@@]3(C(=O)OC)O[C@@]12[C@@H]1C(=O)N(c2ccccc2)C(=O)[C@@H]13,0.325 (inactive),0.0166,0.69 (inactive),-0.39 (inactive),0.0305 (inactive),-1.08 (inactive),0.422,-0.816 (inactive),0.267 (inactive),-0.283
C[C@]1(C(=O)NCCN2CCOCC2)c2ccccc2C(=O)N(Cc2ccccc2)[C@H]1c1ccc(CO)cc1,0.402 (inactive),-0.0969,5.59 (inactive),0.516 (inactive),1.88 (inactive),0.719 (inactive),0.282,0.346 (inactive),-1.61 (inactive),-2.77
C[C@@H]1NC(=O)CC=C[C@@H](C)[C@@H]2C=C[C@H](O)[C@@H](COC(=O)[C@H](C)NC(=O)CC=C[C@@H](C)[C@@H]3C=C[C@H](O)[C@@H](COC1=O)O3)O2,0.327 (inactive),-0.147,1.33 (inactive),-0.302 (inactive),0.232 (inactive),-1.39 (inactive),1.64,1.28 (inactive),-0.991 (inactive),-0.0558
C[C@H]1COC(=O)[C@@H]2CCCN2C(=O)[C@@H](C)COC(=O)[C@@H]2CCCN2C1=O,0.407 (inactive),-0.147,-0.0889 (inactive),0.0593 (inactive),0.425 (inactive),-0.187 (inactive),0.33,0.764 (inactive),0.382 (inactive),-0.406
O=C1C[C@@](C(=O)NC2CC2)(c2ccc([N+](=O)[O-])cc2)[C@@H](c2ccc(CO)cc2I)N1CC12CC3CC(CC(C3)C1)C2,-1.11 (inactive),0.0158,22.3 (active),6.32 (inactive),1 (inactive),1.99 (inactive),-0.284,1.86 (inactive),0.129 (inactive),1.92
CCCC=C(CCC)[C@@H](NC(=O)c1ccccc1)c1ccccc1,-0.845 (inactive),0.221,1.37 (inactive),0.894 (inactive),0.131 (inactive),0.812 (inactive),0.316,-0.523 (inactive),0.304 (inactive),0.895
C=CCC(OC(C)=O)[C@@H]1[C@@H](N(Cc2cccc3ccccc23)C(=O)Cc2ccc(F)cc2)c2cc(OCCCO)ccc2N1C(=O)Cc1ccc2ccccc2c1 (stereo not given in full),0.576 (inactive),-0.0162,1.71 (inactive),0.605 (inactive),-0.0952 (inactive),0.434 (inactive),0.163,-0.606 (inactive),0.626 (inactive),0.765
C[C@@H]1CC[C@H]2C(=O)N3[C@@H](CC[C@@H](C)[C@@H]3c3cccc(N4CCOCC4)c3)C(=O)N2[C@H]1c1cccc(N2CCOCC2)c1,0.107 (inactive),0.191,0.43 (inactive),0.367 (inactive),0.567 (inactive),0.197 (inactive),0.348,1.07 (inactive),-1.09 (inactive),0.125
C=C(CCCC)C(=O)CC[C@@H](OC(=O)c1cccnc1)c1cccc(OCCO)c1,0.381 (inactive),-0.0954,26.7 (active),13.1 (active),1.28 (inactive),1.14 (inactive),-0.712,0.849 (inactive),0.849 (inactive),-1.41
